HTT ATP protect = protects HTT-Q103 PC12 cells, measured by ATP; 230,000 compounds, 0.14% hits; Potency, µM (titrated, usually from 56.4 µM), for inactives: cytoprotection (ATP increase), actives largely listed as activators; PC12 HTT-Q103 induced, cytoprotection, ATP luminescence, 40 h; note: potency is the fitted concentration of half-maximal effect; % of control where 0% means no effect; nearly all actives have a fitted effect of over 45% in size
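Compounds added alongside 100 nM tebufenozide, which induces toxic Q103 huntingtin exon 1-GFP in stable PC12 cells; surviving cells quantified by luminescent ATP measurement. Medium: phenol red-free DMEM, 5% equine and 5% calf serum.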
NPSR antag = neuropeptide S receptor (human) antagonism, cAMP; Q6W5P4; CHO-NPSR cells, cAMP TR-FRET, antagonist mode; Potency, µM (highest dose often 38.3 µM), for inactives: at the highest dose activity change, negative = inhibition, actives largely listed as inhibitors; 220,000 compounds, 1% hits; AID 1461; note: potency is the fitted concentration of half-maximal effect; % is set by controls: 0 for no effect and ±100 for the full control effect; nearly all actives have a fitted effect of over 50% in size
Target sequence (Q6W5P4 whole entry, looked up): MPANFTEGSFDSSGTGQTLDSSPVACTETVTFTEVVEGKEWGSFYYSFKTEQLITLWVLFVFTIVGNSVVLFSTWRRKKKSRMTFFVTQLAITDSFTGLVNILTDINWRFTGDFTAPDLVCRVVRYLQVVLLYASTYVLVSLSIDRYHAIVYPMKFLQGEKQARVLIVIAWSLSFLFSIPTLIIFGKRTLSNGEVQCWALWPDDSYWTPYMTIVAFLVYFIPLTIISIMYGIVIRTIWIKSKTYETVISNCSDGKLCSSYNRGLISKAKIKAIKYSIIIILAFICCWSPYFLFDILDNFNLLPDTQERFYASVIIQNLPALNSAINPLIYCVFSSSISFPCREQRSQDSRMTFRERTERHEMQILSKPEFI
MBNL1 CUG block = blocks human MBNL1 binding to CUG repeat RNA; Q9NR56; 280,000 compounds, 0.036% hits; AID 2675; TR-FRET MBNL1-His/biotin-(CUG)12 binding, 665/545 ratio; Potency, µM (titrated, usually from 57.5 µM), inactives show top-dose activity change, negative = inhibition, actives largely listed as inhibitors; active = well fitted inhibition curve with a large enough effect in the signal ratio, with a control signal flat, not every such curve was filed as active; inconclusive = small, poorly fitted or top-dose-only effect, or effect the other way, or a change in a side signal; inactive = no such curve, though single readings can be large or run the other way; the % refers to the signal ratio; note: potency is the fitted concentration of half-maximal effect; % is set by controls: 0 for no effect and ±100 for the full control effect
Target sequence (Q9NR56 whole entry, looked up): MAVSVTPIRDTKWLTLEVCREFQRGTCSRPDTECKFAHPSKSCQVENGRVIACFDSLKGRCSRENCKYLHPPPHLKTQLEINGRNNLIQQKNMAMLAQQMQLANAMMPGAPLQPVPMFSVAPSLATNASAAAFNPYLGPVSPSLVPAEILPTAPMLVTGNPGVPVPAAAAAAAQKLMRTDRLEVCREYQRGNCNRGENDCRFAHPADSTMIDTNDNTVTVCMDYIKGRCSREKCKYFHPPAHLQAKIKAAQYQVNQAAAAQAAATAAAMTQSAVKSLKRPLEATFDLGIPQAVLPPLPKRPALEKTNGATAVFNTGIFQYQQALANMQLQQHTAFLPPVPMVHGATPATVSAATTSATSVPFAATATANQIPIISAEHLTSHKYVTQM
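TR-FRET readout: Ex 340 nm, 665/545 nm emission ratio, normalized to buffer-only (basal) and MBNL1-(CUG)12 controls. Complex of MBNL1-His with Biotin-(CUG)12, compounds 92 nM–58 uM, incubated 60 min at room temperature.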
HttQ103 aggreg = inhibitors of mutant huntingtin aggregate formation in PC12 cells; PC12 HttQ103-GFP aggregates, Acumen cytometry, 40 h; AID 1688; 220,000 compounds, 1.1% hits; Potency, µM (doses to about 46.1 µM), without a hit: at the highest dose activity change, negative = inhibition, usual class: inhibitors; note: potency is the fitted concentration of half-maximal effect; % is set by controls: 0 for no effect and ±100 for the full control effect; nearly all actives have a fitted effect of over 60% in size
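Ecdysone-promoter PC12 model expressing HTT exon 1 Q103 fused to GFP, induced by tebufenozide at 100 nM final. Compounds titrated; aggregates sized 1–25 µm scored on a 488 nm laser cytometer.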
CBFb RUNX1 block = inhibitors of human CBF-beta and RUNX1 interaction. Q01196+Q13951. AlphaScreen CBFb-His/RUNX1-biotin binding, biochemical. Potency, µM (series often up to 59.8 µM), for inactives: at the top dose activity, negative = inhibition, hits mostly inhibitors. 230,000 tested, under 10 active; note: % of control where 0% means no effect
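Proteins preincubated together for 20 min at RT before compound addition; 15 min later, nickel and streptavidin beads were added and left 90 min prior to AlphaScreen measurement.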
Lamin A splicing = modulators of lamin A splicing | HeLa LMNA splicing GFP/RFP minigene ratio, 48 h | Potency, µM (series often up to 46.1 µM), for inactives: top-dose ratio change, negative = inhibition, actives largely listed as inhibitors | 200,000 compounds, 0.01% hits | AID 1487; active = well fitted inhibition curve with a large enough effect in the signal ratio, with a control signal flat, not every such curve was filed as active; inconclusive = small, poorly fitted or top-dose-only effect, or effect the other way, or a change in a side signal; the % refers to the signal ratio; note: potency is the fitted concentration of half-maximal effect; % is set by controls: 0 for no effect and ±100 for the full control effect
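S3 HeLa stable clones carrying a lamin A-EGFP splicing minigene plus DsRed2 were seeded at 600 cells/well in Opti-MEM with 2% FBS, pin-dosed and incubated 48 h at 37°C. Acumen cytometry (488 nm) gave the GFP/RFP total-intensity ratio.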
* marks the source's active call; other numbers are inactive results; [ ] = another dose, or the depositor's remark. Compounds with a hit are over-represented: about 1.1% of the library has one in this group of screens. Unless noted, calls come from the whole dose curve; as a rule, active = well fitted curve in the direction sought with a large enough effect; inconclusive = small, poorly fitted or top-dose-only effect, or another doubt; inactive = no such curve, though single readings can be large; an effect the other way counts as inactive or inconclusive.

For O=C(/C=C/c1ccccc1Cl)Nc1nc(-c2cccs2)ns1 the results were Lamin A splicing 25.8%[46 µM].
For CCCCc1nc2c(c3c1C[C@H](C)OC3)CN(C(=O)C1CC1)CC2 the results were HTT ATP protect -19.5%[10 µM], CBFb RUNX1 block -5.2%[13.1 µM] and Lamin A splicing -13.9%[9.22 µM].
Screening COC(=O)C1=C(C(=O)OC)[C@@H]2N(C)c3ccccc3[C@@]23C[C@@H](C(=O)OC)N(S(=O)(=O)c2ccc(C)cc2)C3=N1 returned HTT ATP protect -3.1%[10 µM], CBFb RUNX1 block 6.2%[13.1 µM] and Lamin A splicing 1.8%[9.22 µM].
`Cc1ccc(N(C(=O)CCl)C(C(=O)NC2CCCCC2)c2cccnc2)cc1C` (configuration not stated) gave HTT ATP protect -86.4%[10 µM], NPSR antag -59.3%, HttQ103 aggreg 3.55µM*, CBFb RUNX1 block 10.4% and Lamin A splicing inconclusive.
For CCC(=O)NC(c1ccc(C)cc1)c1cc([N+](=O)[O-])c2cccnc2c1O (configuration not stated) the results were HTT ATP protect -49.8%[10 µM], NPSR antag 13.7%, HttQ103 aggreg 7.94µM* and Lamin A splicing inconclusive.
Screening O=C(CSc1cccc[n+]1[O-])c1cc2ccccc2o1 returned HTT ATP protect -25.4%[10 µM], NPSR antag 7.94µM*, MBNL1 CUG block inconclusive, HttQ103 aggreg 14.5%, CBFb RUNX1 block 1.3% and Lamin A splicing 1.9%.
COC(=O)c1c(C)n(-c2ccc(OC)cc2)c2ccc(O)cc12 was read as HTT ATP protect -15.3%, NPSR antag -11.4%[46.1 µM], MBNL1 CUG block -6.7%, HttQ103 aggreg 11.2µM*, CBFb RUNX1 block -4.4% and Lamin A splicing -3.3%.
For CC1CCN(c2ncnc3ccccc23)CC1 the results were HTT ATP protect 24.2%[10 µM], NPSR antag -18.4%[46.1 µM], MBNL1 CUG block -2.1%, HttQ103 aggreg 22.4µM*, CBFb RUNX1 block -5.4% and Lamin A splicing inconclusive.
CCN(CC)CCn1nc2c3c(cccc3c1=O)-c1ccccc1-2 was read as HTT ATP protect -92.6%[10 µM], NPSR antag -2.9%, MBNL1 CUG block inconclusive, HttQ103 aggreg 0.631µM* and CBFb RUNX1 block 4.7%.
Screening CCOc1ccccc1CNC(=O)c1cnc2sc(N3CCOCC3)nn2c1=O returned Lamin A splicing 0.1%[46 µM].
For Oc1c(C(Nc2ccccn2)c2ccccn2)ccc2cccnc12 (configuration not stated) the results were HTT ATP protect 2.3%, NPSR antag inconclusive, MBNL1 CUG block 8.4%, HttQ103 aggreg 2.82µM*, CBFb RUNX1 block inconclusive and Lamin A splicing inconclusive.
Cc1cc(N2CCOCC2)c2c(N)c(Br)cc(C)c2n1 was read as HTT ATP protect -26.0%, NPSR antag -2.6%[46.1 µM], MBNL1 CUG block inconclusive, HttQ103 aggreg 2µM*, CBFb RUNX1 block -7.3% and Lamin A splicing 12.0%.
For Cn1c(=O)c2c(SCc3c(F)cccc3Cl)nc(CC(C)(C)C)nc2n(C)c1=O the results were HTT ATP protect -17.2%[10 µM], NPSR antag 10µM*, MBNL1 CUG block 2.8%, HttQ103 aggreg -14.1%, CBFb RUNX1 block 7.1% and Lamin A splicing -9.5%.
`Oc1cc2c(cc1O)[C@@H]1c3ccc(O)c(O)c3OC[C@]1(O)C2` gave HTT ATP protect -120.2% and CBFb RUNX1 block inconclusive.
Screening COc1ccccc1-c1n[nH]c(=S)o1 returned HTT ATP protect 9.1%[10 µM], NPSR antag 26.0%[46.1 µM], MBNL1 CUG block 24.3%, HttQ103 aggreg -3.7%, CBFb RUNX1 block 9.4% and Lamin A splicing 12.4%.
`CC(=O)N(c1ccc2oc(=O)sc2c1)S(=O)(=O)c1cccs1` gave HTT ATP protect inconclusive, NPSR antag -2.8%[46.1 µM], MBNL1 CUG block -8.6%, HttQ103 aggreg inconclusive, CBFb RUNX1 block -7.8% and Lamin A splicing -2.1%.
Screening CCOC(=O)c1sc2cccc(F)c2c1S(=O)(=O)N1CCN(c2cccc(Cl)c2)CC1 returned Lamin A splicing -15.4%[46 µM].
Screening Cc1cc(CN2CCN(CCC#N)CC2)c(O)c(C2(C)CCCCC2)c1 returned HTT ATP protect -10.8%, NPSR antag 10µM*, MBNL1 CUG block 2.6%, HttQ103 aggreg -14.1%, CBFb RUNX1 block -0.6% and Lamin A splicing 4.8%.
For O=C(NCCCN1CCOCC1)c1ccc(Br)cc1 the results were HTT ATP protect -12.2%, NPSR antag -5.3%[46.1 µM], MBNL1 CUG block -1.5%, HttQ103 aggreg -6.2%, CBFb RUNX1 block -3.2% and Lamin A splicing -2.2%.
`CCOC(=O)Cn1c(=O)c(-c2cc(Br)ccc2N)nc2ccccc21` gave HTT ATP protect 15.5%[10 µM], NPSR antag 4.8%, MBNL1 CUG block 8.0%, HttQ103 aggreg 1.3%[9.22 µM] and CBFb RUNX1 block 1.9%.
Screening COC(=O)N1C2CC3(C)CC(=O)CC1(C)C3c1ccccc12 (configuration not stated) returned HTT ATP protect -15.2%[10 µM], CBFb RUNX1 block 4.6%[13.1 µM] and Lamin A splicing 12.3%[9.22 µM].
`C=CCN1c2ccccc2[C@]23C[C@@H](C(=O)OC)N(S(=O)(=O)c4ccc(Br)cc4)C2=NC(C(=O)OC)=C(C(=O)OC)[C@H]13` gave HTT ATP protect 7.4%[10 µM], CBFb RUNX1 block 5.4%[13.1 µM] and Lamin A splicing -2.4%[9.22 µM].
For CN(C)S(=O)(=O)N1CCN(S(=O)(=O)c2ccc(F)cc2)CC1 the results were HTT ATP protect -7.6%, NPSR antag -3.1%[46.1 µM], MBNL1 CUG block -0.3%, HttQ103 aggreg -13.7%, CBFb RUNX1 block 2.2% and Lamin A splicing 2.8%.
For Cc1ccccc1CS(=O)(=O)c1nnc([C@H](CC(C)C)NC(=O)OC(C)(C)C)o1 the results were HTT ATP protect -167.0%[0.074 µM], NPSR antag 10µM*, MBNL1 CUG block -9.5%, HttQ103 aggreg inconclusive, CBFb RUNX1 block 2.1% and Lamin A splicing inconclusive.
COC(=O)[C@@H]1CC[C@H](C)[C@@H](c2ccc(C)cc2)N1C(=O)c1ccc(/C=N/O[C@@H](C)CN2CCCCc3nc(C)c(C)cc32)cc1 was read as NPSR antag 10µM*, MBNL1 CUG block -10.6%, HttQ103 aggreg 13.1%, CBFb RUNX1 block 3.3%[2.36 µM] and Lamin A splicing inconclusive.
NCCc1cnc(-c2cccc(C(F)(F)F)c2)[nH]1 was read as CBFb RUNX1 block 16.2%.
For COC(=O)CCC(=O)OC1(C)C(=O)C=C2C=C(C3CC3)N(c3ccc(OC)cc3)C=C2C1=O (configuration not stated) the results were HTT ATP protect 23.7%[10 µM], CBFb RUNX1 block 10.4%[13.1 µM] and Lamin A splicing -0.1%[9.22 µM].
CC(C)c1ccc(/C=C2\Oc3c(ccc(O)c3CN3CCN(C)CC3)C2=O)cc1 was read as HTT ATP protect -12.8%, NPSR antag 10µM*, MBNL1 CUG block inconclusive, HttQ103 aggreg 4.2%, CBFb RUNX1 block 4.7% and Lamin A splicing 15.0%[9.22 µM].
For O=[N+]([O-])c1ccc(N/N=C/c2c[nH]c3ccccc23)c(S(=O)(=O)Nc2ccc(Cl)cc2)c1 the results were HTT ATP protect -6.7%, NPSR antag 15.8µM*, MBNL1 CUG block -1.2%, HttQ103 aggreg inconclusive, CBFb RUNX1 block 1.9% and Lamin A splicing 1.7%.

High-throughput results (PubChem)
